Experimental data as given in the supplement of paper PMC6555819.

Key:
Test in all cases: PBM binding z-score (relative to random genomic background probes); higher = stronger binding; sequences stand for … in GC…GCGATTGACAGCGTAGAATGAAGG
[1] = test system: FXR:RXRa (NR concentration 270 nM, RXRa partner concentration 90 nM)
Method in brief: (§1)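 Custom Agilent 4×180K protein-binding microarrays carried double-stranded probes, each with a 34-nt variable region. These regions held direct-repeat seeds, single-nucleotide variants, half-site ablations and random human genomic background sequences. Ligand-free nuclear receptor dimers were incubated on the arrays for 1 h, antibodies against each partner (one per run) detected binding, and scanned fluorescence was regression-normalized. Binding z-scores take the random background probes as reference.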

[2] = test system: LXRa:RXRa (NR concentration 270 nM, RXRa partner concentration 90 nM)
Method in brief: as §1

[3] = test system: LXRa homodimer (NR concentration 270 nM)
Method in brief: as §1

[4] = test system: LXRb:RXRa (NR concentration 270 nM, RXRa partner concentration 90 nM)
Method in brief: as §1

[5] = test system: LXRb homodimer (NR concentration 270 nM)
Method in brief: as §1

[6] = test system: PPARa:RXRa (NR concentration 270 nM, RXRa partner concentration 90 nM)
Method in brief: as §1

[7] = test system: PPARg:RXRa (NR concentration 180 nM, RXRa partner concentration 90 nM)
Method in brief: as §1

[8] = test system: PPARg:RXRa 270nM:90nM, anti-RXR (NR concentration 270 nM, RXRa partner concentration 90 nM)
Method in brief: as §1

[9] = test system: PPARg:RXRa 30nM:10nM, anti-RXR (NR concentration 30 nM, RXRa partner concentration 10 nM)
Method in brief: as §1

[10] = test system: PPARg:RXRa 90nM:30nM, anti-RXR (NR concentration 90 nM, RXRa partner concentration 30 nM)
Method in brief: as §1

| Sequence | PBM binding z-score [1] | PBM binding z-score [2] | PBM binding z-score [3] | PBM binding z-score [4] | PBM binding z-score [5] | PBM binding z-score [6] | PBM binding z-score [7] | PBM binding z-score [8] | PBM binding z-score [9] | PBM binding z-score [10] |
| --- | --- | --- | --- | --- | --- | --- | --- | --- | --- | --- |
| CTACCAAGGTGAACAAGGTCGTAGATTACTATTC | 1.44 | 1.27 | -0.0649 | 1.62 | -0.766 | 2.66 | 1.19 | 1.36 | 0.159 | 0.588 |
| CCTACTGGTCCAAAAAGGTCATTGATGCCGATAA | 3.82 | 4.66 | 3.95 | 4.54 | 1.21 | 4.72 | 1.53 | 2.98 | 0.82 | 2.04 |
| ATCGAAGGGTCGTGAGGTGAGTATACAGAAAGGC | 2.2 | 1.7 | -0.107 | 1.58 | 0.162 | 3.34 | 1.74 | 1.77 | 0.78 | 1.23 |
| AGAATGAGGTTATACGTAGATCAGAGAAGAAAGT | 2.4 | 1.86 | 0.0397 | 1.57 | 0.2 | 3.2 | 2.36 | 2.1 | 0.792 | 1.45 |
| ATCTCTAGGTATAAGTTCAGTGAATCCCGAGGAT | 0.24 | 0.542 | 0.507 | 0.379 | 0.825 | 1.77 | 2.79 | 4.45 | 2.94 | 4.55 |
| CAAACTAGGTCAAGAGGACAAAGTCCGCTTCCCG | 3.92 | 2.83 | 1.1 | 1.67 | 0.143 | 4.69 | 7.86 | 6.69 | 4.57 | 6.62 |
| GCGACTGGGGCAAAGCAGGGTACCATAAGGTTGG | -0.153 | -0.295 | -0.964 | -0.249 | -1.01 | 0.981 | 0.93 | 0.904 | -0.207 | 0.227 |
| CGAACTAGGTCAAGGACACTGAATCTCCGCACGC | 3.6 | 2.34 | 0.392 | 1.61 | -0.129 | 4.59 | 7.39 | 6.12 | 3.48 | 5.6 |
| ACAGACAGGTGATGAAGGTAACTTAGGCTATCAT | -0.131 | -0.0415 | -0.322 | 0.0367 | -0.119 | 0.169 | 0.55 | -0.195 | -0.0102 | -0.0594 |
| CATACAGGGTCAGCTAGGTCAGAGTAGGGACGGC | 5.34 | 3.88 | 0.985 | 3.24 | 0.645 | 4.72 | 4.42 | 3.93 | 0.846 | 2.42 |
| CTCGAGAGGTCGGTTGAGGTGAGTATACGGATAA | 2.48 | 1.8 | -0.0602 | 2.2 | -0.474 | 2.93 | 0.425 | 0.591 | -0.178 | 0.092 |
| CGATCTAGGTCATTGACAGGACAGTGAATAGTAA | 4.68 | 2.86 | 0.511 | 2.07 | 0.134 | 4.52 | 6.86 | 6.06 | 3.13 | 5.68 |
| AGTCAAAGTTAATCTAGGTAACGTAAGATATGCT | 0.59 | 0.213 | -0.267 | -0.245 | -0.44 | 1.29 | 1.78 | 1.41 | 0.619 | 0.829 |
| TCATATAGGTAAAAGGTGCAAGTCGGTGTGGTAA | 1.29 | 1.09 | 0.188 | 1.25 | 0.0143 | 3.34 | 5.37 | 5.97 | 5.85 | 6.52 |
| CCTAGTTGGACAAGGTCACACACGCTATAGGTAC | 3.57 | 3.53 | 1.48 | 3.58 | 0.67 | 4.1 | 2.58 | 2.92 | 0.968 | 2.08 |
| CAAACTAGGTCACCAGAAGGTCAAAGTCCGCATG | 6.14 | 6.04 | 4.65 | 5.24 | 1.41 | 6.22 | 9.74 | 7.94 | 6.18 | 7.98 |
| CCGACTGGGGCAAACGTTACCATACTCAGTACGA | -0.264 | -0.168 | -0.00869 | -0.27 | -0.682 | 1.61 | 3.62 | 4.48 | 2.27 | 4.25 |
| CTCGAAAGGTTGTGCTCAGGTGAGTATACCAAAC | 0.895 | 0.617 | -0.192 | 0.714 | -0.313 | 1.04 | -0.0653 | 0.312 | -0.567 | 0.171 |
| GCTGGTAGATCAAGGTTAAGAAAGACTAAGCTAA | 0.17 | 0.885 | -0.138 | 0.378 | -0.528 | 1.12 | 0.134 | 1.18 | -0.00579 | 1 |
| ATCTCTAGGTAAAGTTGAGTGAAAGATCGATAGA | 0.674 | 0.644 | -0.0419 | 0.163 | 0.646 | 0.992 | 1.37 | 2.56 | 1.23 | 2.07 |
| TCTTGTAAATCAAGCAGGTTAAGAAAGCCTGAGT | 0.618 | 0.47 | -0.237 | 0.526 | -0.289 | 0.845 | -0.51 | 1.34 | 2.8 | 2.01 |
| TCTCGGAGGACACGAAGGTGAGAGCTTTCCAGAG | -0.0901 | -0.338 | -0.832 | -0.756 | -1.18 | -0.0332 | 0.00837 | 0.718 | 1.9 | 0.958 |

| Sequence | PBM binding z-score [1] | PBM binding z-score [2] | PBM binding z-score [3] | PBM binding z-score [4] | PBM binding z-score [5] | PBM binding z-score [6] | PBM binding z-score [7] | PBM binding z-score [8] | PBM binding z-score [9] | PBM binding z-score [10] |
| --- | --- | --- | --- | --- | --- | --- | --- | --- | --- | --- |
| ATCGACAGGTCGTGAGGTGAGTATACAGAAAGGC | 1.05 | 1.19 | 0.0757 | 0.943 | 0.0816 | 2.14 | 1.15 | 0.86 | 0.126 | 0.461 |
| CGTCCAAGGTCATAGGAGATCAGTGAAGACAGAT | 6.93 | 5.5 | 1.32 | 3.92 | 0.511 | 5.4 | 4.74 | 4.9 | 2.45 | 3.71 |
| ATACCAAGGTGATCGTGAGGTCTTTGATACTAAC | 0.467 | 0.136 | 0.00658 | 0.0706 | -0.603 | 0.646 | 0.322 | 0.105 | -0.238 | -0.296 |
| AATACAGGGTCATCGAAGGCCAGAGTACGCACAG | 6.84 | 6.3 | 1.75 | 4.59 | 1.53 | 5.67 | 6.5 | 6.11 | 2.56 | 4.66 |
| ATCTCTAGGTAACCAAGTGCAGTGAATGCCGAAC | -0.0336 | 0.0225 | -0.464 | -0.183 | 0.282 | -0.0554 | 0.325 | 0.259 | -0.0021 | 0.298 |
| CCTAGCAGGCCAATCTGGGTCAGTCAAGGCTTGA | 0.816 | 0.419 | -0.663 | 0.0551 | -1.41 | 1.97 | 0.228 | 0.88 | -0.729 | 0.114 |
| ATACCAAGGTGATCGTGAGGTCGCTGATACTAAC | 1.23 | 0.653 | 0.154 | 0.766 | -0.474 | 1.15 | 0.701 | 0.558 | -0.172 | 0.198 |
| CCTACTGGGCCAAAAAGGTCCTTGATGCCGATAA | -0.386 | -0.565 | -0.584 | -0.39 | -0.811 | 0.631 | 0.195 | 0.889 | -0.0812 | 0.211 |
| CTTCCAAGGTCAGCAGGTCAGTGAAAGCGACGTG | 5.62 | 4.48 | 0.986 | 3.24 | 0.067 | 4.87 | 3.78 | 4.64 | 1.14 | 3.27 |
| TCAAATAGGTAAACAGGTGAAAGTCCGTAAGTTA | 0.954 | 0.935 | 0.164 | 0.968 | -0.112 | 2.28 | 2.64 | 3.76 | 4.64 | 4.28 |
| TCTATTAGTTGCTTAGGGCAACCGAAACAGCGGA | 0.577 | 0.582 | 0.0862 | 0.602 | 0.556 | 0.886 | -0.0516 | 1.87 | 3.56 | 2.88 |
| GCTAGTTGGTCTGTAAAAGGTCACACACCGGTCG | 3.27 | 4.45 | 4.26 | 3.98 | 0.57 | 4.33 | 2.5 | 4.63 | 2.19 | 4.12 |
| ACTATTATTTGAGACGAGGGCAACCGATAGGTTG | 0.64 | 0.912 | 1.29 | 0.748 | 1.1 | 0.639 | 0.833 | 0.648 | 0.477 | 0.429 |
| TCTGCTAGGTCAGTTGGTCAGCTAACGAGCTGCC | 0.844 | 0.445 | -0.44 | 0.299 | 0.673 | 1.29 | 0.575 | 1.83 | 1.27 | 1.66 |
| CGTGAAAGTTCAAGGTAACGTAACAGAAAGCAGC | 5.94 | 5.62 | 2.82 | 3.12 | 0.85 | 4.54 | 3.2 | 4.01 | 1.51 | 3.03 |
| ATATGTAGGTTACATCCGGGTCATTCAAGCTATG | 2.46 | 4.38 | 1.74 | 3.45 | 0.746 | 4.7 | 6.29 | 5.22 | 2.73 | 4.53 |
| ATCGAAAGGTCGAGAGGTGAGTATACAGAAAGGC | 4.46 | 3.02 | -0.0292 | 2.63 | 0.274 | 4.33 | 3.42 | 3.44 | 1.69 | 2.47 |
| CGAACGAGGGCATGAGTTGATGGCAAATGCCGAT | 0.483 | 0.315 | -0.503 | -0.235 | -0.92 | 1.4 | 1.24 | 1.34 | -0.207 | 0.832 |
| TCATATAGGTAGAAGGTGAAAGTCGGTGTGGTAA | 1.26 | 1.21 | 0.0834 | 1.16 | -0.0966 | 3.46 | 5.61 | 6.84 | 5.99 | 7.35 |
| CGAACTAGGTCAGAACAGGACACTGAAGGATGAT | 1.48 | 1.37 | 0.372 | 0.71 | -0.177 | 3.15 | 5.08 | 4.56 | 1.8 | 3.43 |
| TCTAGTAGGCCAGAGGGTCACTCAAGAGGTACGG | 0.984 | 1.06 | -0.235 | 1.23 | -0.774 | 3.17 | 4.36 | 5.3 | 4.21 | 5.28 |
| TCTTGTAGTTCAATAGAGGTTAAGAAAGTGCGCT | 2.33 | 5.37 | 2.45 | 3.06 | 0.28 | 2.28 | -0.0212 | 1.83 | 2.94 | 2.06 |
